The values that follow come from PubChem BioAssay (NCATS).

Inconclusive results are not listed. Unmarked numbers belong to inactive results. The source made the active and inactive calls. Calls come from the whole dose curve; as a rule, active = well fitted curve in the direction sought with a large enough effect; inconclusive = small, poorly fitted or top-dose-only effect, or another doubt; inactive = no such curve, though single readings can be large; an effect the other way counts as inactive or inconclusive.

In assay [1] the test system is C33A. In words: Primary qHTS to identify gynecologic anti-cancer compounds using libraries of approved drugs and bioactive compounds (AID 1345084). Note: nearly all actives have a fitted effect of over 55% in size. The settings on record: Gynecologic cancer cell panel viability, ATPlite luminescence, 48 h; series mostly up to 57.5 µM. An outline of the steps: (§1)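 In this quantitative HTS, cell killing is estimated from loss of ATP-dependent luciferase light. Cells see five compound concentrations over a 48 h exposure.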
A general note: In qHTS, concentration-response curves come from the screen itself.

Assay [2] relates to CAOV3. The assay is described as above. The note with it: Gynecologic cancer cell panel viability, ATPlite luminescence, 48 h; series mostly up to 57.5 µM. An outline of the steps: as §1
(In ATP-based viability assays light output follows the ATP content of the culture.)

The subject of assay [3] is CASKI. Described as above. The settings on record: Gynecologic cancer cell panel viability, ATPlite luminescence, 48 h; series mostly up to 57.5 µM. The gist of the method:
as §1

The test system of assay [4] is Es-2. Described as above. The settings on record: Gynecologic cancer cell panel viability, ATPlite luminescence, 48 h; series mostly up to 57.5 µM. An outline of the steps: as §1
In assay [5] the test system is HeLa. Described as above. The note with it: Gynecologic cancer cell panel viability, ATPlite luminescence, 48 h; series mostly up to 57.5 µM. An outline of the steps:
as §1

The test system of assay [6] is Hek293T. Described as above. The settings on record: Gynecologic cancer cell panel viability, ATPlite luminescence, 48 h, control line for the selectivity index; series mostly up to 57.5 µM. An outline of the steps: as §1
Assay [7] has as its system JEG-3. The assay is described as above. The settings on record: Gynecologic cancer cell panel viability, ATPlite luminescence, 48 h; series mostly up to 57.5 µM. The gist of the method:
as §1

In assay [8] the test system is OV90. Described as above. The settings on record: Gynecologic cancer cell panel viability, ATPlite luminescence, 48 h; series mostly up to 57.5 µM. The gist of the method:
as §1

Assay [9] concerns MCC-13. In words: qHTS assay to identify novel small-molecules to repurpose for Merkel cell carcinoma treatment (AID 1296009). Note: nearly all actives have a fitted effect of over 60% in size. The note with it: MCC and control cell lines, CellTiter-Glo viability, 72 h; series mostly up to 46 µM. The gist of the method:
(§2)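 qHTS format: cells treated with library compounds in DMSO across 8 (NPC) or 11 (MIPE) concentrations. Readout after 72 hr at 37 degree celsius was CellTiter-Glo luminescence.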

The test system of assay [10] is MCC-26. The description is as above. The note with it: MCC and control cell lines, CellTiter-Glo viability, 72 h; series mostly up to 46 µM. The gist of the method: as §2
In assay [11] the test system is MKL-1. The assay is described as above. The settings on record: MCC and control cell lines, CellTiter-Glo viability, 72 h; series mostly up to 46 µM. An outline of the steps:
as §2

For assay [12], the system named is MKL-2. The assay is described as above. The note with it: MCC and control cell lines, CellTiter-Glo viability, 72 h; series mostly up to 46 µM. An outline of the steps:
as §2

For assay [13], the system named is UISO. The assay is described as above. The settings on record: MCC and control cell lines, CellTiter-Glo viability, 72 h; series mostly up to 46 µM. An outline of the steps: as §2
In assay [14] the test system is WaGa. The assay is described as above. The settings on record: MCC and control cell lines, CellTiter-Glo viability, 72 h; series mostly up to 46 µM. The gist of the method:
as §2

Assay [15] deals with NIH3T3. The assay can be described thus: Cytotoxic Profiling of Annotated Libraries Using Quantitative High-Throughput Screening (AID 1296008). Note: nearly all actives have a fitted effect of over 60% in size. The note with it: Five cell lines viability, CellTiter-Glo ATP luminescence, 48-72 h; max response: hits give low values. The gist of the method: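 Compounds were pin-transferred onto cells and incubated 48 or 72 hr at 37 degree Celsius, 95% humidity. CellTiter-Glo was added, plates sat 10 min at room temperature, then ATP-coupled luminescence was imaged as the viability read-out.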

Assay [16] relates to HACAT. The assay can be described thus: qHTS assay to identify novel small-molecules to repurpose for Merkel cell carcinoma treatment (AID 1296009). Note: nearly all actives have a fitted effect of over 60% in size. The settings on record: MCC and control cell lines, CellTiter-Glo viability, 72 h; at 44.8 µM (top of the series) unless noted. The gist of the method:
as §2
% is set by controls: 0 for no effect and ±100 for the full control effect; potency is the fitted concentration of half-maximal effect.

As for `CC(NN)c1ccccc1` (configuration not stated), the Potency entry in assay [1], in assay [2], in [3], in [4], in assay [5] and in assay [6] was “inactive” throughout. For the same compound, the Potency result in [7] and in assay [8] was “inactive” throughout.
As for `C[C@@H](O[C@H]1OCCN(Cc2n[nH]c(=O)[nH]2)[C@H]1c1ccc(F)cc1)c1cc(C(F)(F)F)cc(C(F)(F)F)c1`, the Potency result in assay [1], in [2], in assay [3], in assay [4], in assay [6] and in assay [7] was “inactive” throughout. In assay [8], the Potency result is “inactive”.
Consider `CC[N+]1(CC)CCC(=C(c2ccccc2)c2ccccc2)C1C` (configuration not stated), for which the Potency result in assay [1], in assay [2], in assay [3], in assay [4], in assay [5] and in assay [6] was “inactive” in each case. In addition, in [8], the Potency result is “inactive”.
With `CC(C)=CCC/C(C)=C/CC/C(C)=C/C(=O)OCC(=O)[C@@]1(O)CC[C@H]2[C@@H]3CCC4=CC(=O)C=C[C@]4(C)[C@H]3[C@@H](O)C[C@@]21C`, the Potency entry in assay [9], in [10], in assay [11], in assay [12], in [13] and in [14] was “inactive” in each case. Also, the Potency result in assay [1], in [2], in assay [3], in assay [5], in assay [7] and in assay [8] was “inactive” in each case. Besides, the Potency in assay [6] was 35.5 µM (active).
Consider `CC(C)=CCNc1ncnc2c1ncn2[C@@H]1O[C@H](CO)[C@@H](O)[C@H]1O`, for which the Potency in assay [15] is 7.5 µM (active); in [9], 8.41 µM (active); in [11], 1.68 µM (active); in assay [12] it was 0.944 µM (active); in [13], 1.88 µM (active); in assay [14], 2.99 µM (active). The Potency is 12.6 µM (active) in [1]; 7.94 µM (active) in [2]; 12.6 µM (active) in assay [3]; 25.1 µM (active) in assay [4]; 14.1 µM (active) in assay [5]; 17.8 µM (active) in [8].
For `COc1ccc([C@@H]2Sc3ccccc3NC(=O)[C@@H]2O)cc1`, the Potency entry in [10], in [12], in assay [1], in assay [2], in [3] and in assay [4] was “inactive” each time. The Potency result in assay [5], in [7] and in assay [8] was “inactive” in each case.
Regarding `CN=C(N)NC(=O)Nc1c(C)cccc1C`, the compound was classed as inactive in [16]. For the same compound, the Potency entry in [9], in assay [10], in [11], in [12], in assay [13] and in assay [14] was “inactive” in each case. The Potency entry in assay [1], in [2], in [3], in assay [4], in assay [5] and in assay [6] was “inactive” throughout. The Potency result in assay [7] and in assay [8] was “inactive” each time.
`O=C1CC[C@H](C(=O)N2CCCCC2)N1`: the Potency result in [1], in assay [2], in assay [3], in [4], in assay [5] and in [6] was “inactive” each time. Moreover, the Potency result in assay [7] and in [8] was “inactive” each time.
For the compound `O=c1[nH]sc2cc(Cl)ccc12`, the max response in assay [15] was -92.7%. Besides, in [9], the Potency is 6.68 µM (active). Besides, the Potency entry in [11], in [12], in [14], in [3], in assay [5] and in [7] was “inactive” each time. For the same compound, in [8], the Potency result was “inactive”.
`C/C(=C(/OCCOc1ccc(Cl)cc1)c1ccc(Cl)cc1Cl)n1ccnc1`: the max response in assay [15] is -25.5%. The Potency entry in [9], in assay [10], in [11], in [1], in [3] and in [4] was “inactive” in each case. The Potency result in [5], in assay [6], in assay [7] and in assay [8] was “inactive” in each case.
As for `O=C1NC2CCCCN2C12CCN(CCCN1c3ccccc3CCc3ccc(Cl)cc31)CC2` (configuration not stated), the Potency in [12] was 21.1 µM (active). Also, the Potency entry in [1], in assay [5] and in [7] was “inactive” each time.
Take `CCCCCCCCCCCCCCCC[N+](C)(C)Cc1ccccc1`: the Potency in assay [15] is 11.9 µM (active); in assay [10], 29.9 µM (active); in assay [11], 5.96 µM (active); in assay [12], 0.335 µM (active); in assay [13], 4.22 µM (active); in assay [1] it was 28.2 µM (active). Further, the Potency in assay [2] is 20 µM (active); in [5], 25.1 µM (active); in [8] it was 25.1 µM (active). Moreover, the Potency entry in assay [7] was “inactive”.
For the compound `O=C1NCCN1CCN1CCC(c2cn(-c3ccc(F)cc3)c3ccc(Cl)cc23)CC1`, the Potency in [10] was 21.1 µM (active); in assay [11], 8.41 µM (active); in assay [12], 2.99 µM (active); in assay [14] it was 10.6 µM (active); in assay [1] it was 20 µM (active); in assay [3] it was 35.5 µM (active). Besides, the Potency in [6] was 31.6 µM (active).
`CCCCCOc1ccccc1/C(=C\SC)n1ccnc1`: in assay [15], the max response is -29.1%. The Potency entry in assay [9], in [10], in assay [1], in [2], in [3] and in assay [4] was “inactive” throughout. The Potency entry in assay [6], in [7] and in assay [8] was “inactive” throughout. Further, the Potency in [13] is 18.8 µM (active).
As for `CO/N=C(/C(=O)N[C@@H]1C(=O)N2C(C(=O)[O-])=C(C[n+]3ccn4ncccc43)CS[C@H]12)c1nsc(N)n1`, the Potency entry in [1], in [2], in [3], in [4], in assay [5] and in assay [6] was “inactive” in each case. For the same compound, the Potency entry in assay [7] and in [8] was “inactive” throughout.
In the case of `CC1CN(c2cc3c(cc2F)c(=O)c(C(=O)O)cn3-c2ccc(F)cc2F)CCN1` (configuration not stated), the Potency entry in [1], in [2], in [3] and in assay [4] was “inactive” each time. Also, the activity change, negative = cytotoxicity in [5] was 5.19% [at 6.55 µM]; in assay [6], -5.43% [at 6.55 µM]; in [7], 13.6% [at 6.55 µM]; in assay [8], 18.6% [at 6.55 µM].
